Pf growth 48h: inhibits P. falciparum growth in the first generation, 48 h; P. falciparum luciferase growth in erythrocytes, 48 h; Potency, µM (highest dose often 28.7 µM), for inactives: top-dose activity change, negative = inhibition, hits mostly inhibitors; 5.9% of 310,000 active; AID 504832; note: potency is the fitted concentration of half-maximal effect; % is set by controls: 0 for no effect and ±100 for the full control effect
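Parasite viability was followed by luminescence of a genomically integrated firefly luciferase. Cultures held 0.1% parasitemia at 2% hematocrit (final), incubated under 5% CO2 at 37 C.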
Shiga inhibitor: blocks Shiga toxin action in Vero cells | Vero cells, Shiga toxin protein synthesis inhibition reporter | inhibition, % at 38.7 µM | 9.2% of 290,000 active | AID 2315; in the data active = inhibition mostly above about 28%, no sharp cut-off; inactive = mostly below about 43%; note: 0% is about no effect
FBPA Giardia inh: Giardia lamblia aldolase inhibition; A8B2U2; purified Giardia FBPA; Potency, µM (titrated, usually from 59.6 µM), for inactives: top-dose activity, negative = inhibition, actives largely listed as inhibitors; 0.71% of 290,000 active; AID 2451; note: potency is the fitted concentration of half-maximal effect; % is set by controls: 0 for no effect and ±100 for the full control effect; nearly all actives have a fitted effect of over 55% in size
Target sequence (A8B2U2 whole entry, looked up): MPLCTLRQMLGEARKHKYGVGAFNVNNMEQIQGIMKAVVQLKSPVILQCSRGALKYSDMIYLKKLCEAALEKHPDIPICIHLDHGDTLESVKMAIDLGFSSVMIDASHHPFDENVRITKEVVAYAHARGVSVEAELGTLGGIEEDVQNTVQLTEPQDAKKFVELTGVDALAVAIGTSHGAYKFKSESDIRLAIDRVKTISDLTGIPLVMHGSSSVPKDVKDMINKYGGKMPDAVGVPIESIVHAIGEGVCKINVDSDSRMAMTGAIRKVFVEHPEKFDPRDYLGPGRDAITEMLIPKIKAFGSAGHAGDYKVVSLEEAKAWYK
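40 nM FBPA preincubated 10 min at RT with compound (up to 57.5 uM final), then substrate plus GAPDH/TPI/NAD/arsenate coupling and diaphorase/resazurin added. Fluorescence read after 20 min at RT, 525/598 nm.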
NS1 function inh: influenza NS1 inhibition | 0.4% of 270,000 active | Potency, µM (highest dose often 46.1 µM), for inactives: top-dose activity, positive = more growth; calls by dose curve; note: potency is the fitted concentration of half-maximal effect; actives are rising curves; nearly all actives have a fitted effect of over 50% in size
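OD600 was taken as the measure of yeast growth restored by compound in an NS1-expressing S. cerevisiae strain. Cells had been washed out of glucose medium and diluted 1:100 into galactose -URA medium, pH 6.0.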
Pf growth 96h: P. falciparum growth inhibition at 96 hour, primary screen for plastid delayed-death inhibitors; P. falciparum luciferase reporter growth, 96 h; Potency, µM (highest dose often 28.7 µM), inactives show at the top dose activity change, negative = inhibition, usual class: inhibitors; 6.9% of 320,000 active; AID 504834; note: potency is the fitted concentration of half-maximal effect; % is set by controls: 0 for no effect and ±100 for the full control effect
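Parasite growth measured via integrated firefly luciferase reporter in P. falciparum. Infected erythrocytes at 2% hematocrit, 0.05% parasitemia final were treated 96 hours at 37 C under 5% CO2, and luminescence was read.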
CHX counter: affects cycloheximide protein synthesis inhibition readout, counter-screen | cell reporter, cycloheximide protein synthesis inhibition counterscreen | max response, % | 12% of 300,000 active | AID 2314; in the data active = max response mostly above about 13%, no sharp cut-off; inactive = mostly below about 14%; note: read at 38.3 µM for the half of the compounds with a filed dose; 0% is about no effect
Starred values were filed as active, the others as inactive; ? = inconclusive; / = no result given; [ ] = remark or other dose. An excerpt weighted towards active compounds, which were near 21% of everything screened. Unless noted, calls come from the whole dose curve; as a rule, active = well fitted curve in the direction sought with a large enough effect; inconclusive = small, poorly fitted or top-dose-only effect, or another doubt; inactive = no such curve, though single readings can be large; an effect the other way counts as inactive or inconclusive.

SMILES | Pf growth 48h | Shiga inhibitor | FBPA Giardia inh | NS1 function inh | Pf growth 96h | CHX counter
COc1ccc2cc(C(=O)NCC(=O)O)sc(=O)c2c1OC | 4% | -1 | -1% | 15% | 47% | -2
N#Cc1c(N)nc2c(c1N)CC(CO)O2 (configuration not stated) | 1% | -19 | 1% | 3% | 64% | 7
Cc1ccc(NC(=O)C2CCCN(S(=O)(=O)c3ccc4[nH]c(=O)ccc4c3)C2)cc1C (configuration not stated) | -2% | 1 | -2% | -6% | ? | 1
O=C(C(c1ccccc1)c1ccccc1)N1CCCc2ccccc21 | ? | 119* | 0% | -9% | -110% | 30*
CSc1ccc(/C=N/n2c(COc3ccccc3)n[nH]c2=S)cc1 | -15% | -12 | ? | 7% | 14% | 2
O=C(O)/C=C/C(=O)c1ccc2c(c1)CCc1ccccc1-2 | 11% | / | / | / | 21% | /
O=C(COc1ccc(N2C(=O)c3ccccc3C2=O)cc1)c1ccccc1 | 19% | -1 | 7% | -5% | -4% | 12
O=C(O)c1cccc([N+](=O)[O-])c1C(=O)Nc1cccc2ccccc12 | -7% | / | -23% | 3% | 53% | 20*
CC(=O)c1c[nH]c(C(=O)Nc2ccc(N3CCCCCC3)cc2)c1 | 98% | / | / | / | 8% | /
O=C(CSc1nnc(CNC(=O)C23CC4CC(CC(C4)C2)C3)n1-c1ccccc1)Nc1ccc(F)cc1 | ? | -2 | 1% | 9% | ? | -4
COc1cc(CC(=O)NCc2ccc3c(c2)OCO3)cc(OC)c1OC | -21% | 1 | 10% | -1% | / | 0
C=C1CCC(C)C(C)(CCC2=CCOC2=O)C/C=C\C=C/1C(=O)O (configuration not stated) | -1% | -8 | 22% | 6% | -11% | 0
N#CC(C#N)=Cc1cccnc1 | -1% | 4 | ? | 6% | 6% | -2
O=C(Nc1ccc(N2CCCC2)cc1)c1cccc(Cl)c1Cl | 33% | 71* | 9% | 3% | ? | 25*
CC1=C(C(=O)OC(C)C)C(C)NC(=O)N1 (configuration not stated) | 0% | 1 | -4% | 0% | 9.3µM* | 2
Clc1ccccc1-c1nc(-n2ccnc2)c2ccccc2n1 | / | / | 4% | / | / | /
COc1cccc(C(=O)O/N=C(\N)c2ccc(C)cc2)c1 | ? | 83* | -10% | -34% | 35% | 57*
Cc1ccc(C(=O)Nc2cc(Cl)ccc2Oc2ccccc2)cc1[N+](=O)[O-] | 13µM* | 10 | 0% | 9% | ? | -2
CC1CCCCC12NC(=O)N(CC(=O)NCCc1ccc(F)cc1)C2=O (configuration not stated) | -30% | / | / | / | ? | /
CC(C)=CC(=O)OCC(=O)Nc1ccc(Cl)cc1 | 55% | 41* | -6% | -12% | 187% | 24*
CN1CCC2(CC1)NC(=O)c1ccccc1N2 | -1% | 1 | -4% | 0% | 96% | 4
Cc1ccc(NC(=S)N(CCN2CCOCC2)Cc2ccccc2F)cc1 | -11% | -3 | 1% | / | ? | 4
O=C(Cc1c[nH]c2ccccc12)N1CCc2ccccc21 | -26% | 87* | -15% | -5% | 10µM* | 30*
Cc1cc(NC(=O)COC(=O)C2CC(=O)N(c3cccc(C)c3C)C2)no1 (configuration not stated) | 6% | -14 | 7% | ? | 28% | -4
CCOc1ccc(-n2nc(C(=O)N3CCN(CC)CC3)c3ccccc3c2=O)cc1 | 4.1µM* | 0 | 3% | -2% | ? | 0
SMILES | Pf growth 48h | Shiga inhibitor | FBPA Giardia inh | NS1 function inh | Pf growth 96h | CHX counter
CCOC(=O)C(=O)Nc1nnc(C2CCCCC2)s1 | 23% | 13 | 3% | -57% | / | 8
COc1cc2c(cc1OC)C(COc1ccccc1OC)N(C(=O)c1ccco1)CC2 (configuration not stated) | ? | -16 | -3% | / | 6.6µM* | 8
COc1ccc(CNC(=O)[C@H](C)[C@H]2C[C@]2(C)[C@H](NC(=O)OCc2ccccc2)c2ccccc2)cc1OC | / | / | 2% | / | / | /
CC1CCc2nc(NC(=O)CN3CCOCC3)sc2C1 (configuration not stated) | 49% | 68* | -7% | 4% | -10% | 38*
Cc1ccc(S(=O)(=O)Oc2ccc(/C=N/NC(=O)c3nn(C)cc3[N+](=O)[O-])cc2)cc1 | 4% | -6 | 1% | 5% | 12% | -1
COc1ccc(S(=O)(=O)N(C)c2ccc(OC(=O)C(C)Oc3ccc(F)cc3)cc2)cc1 (configuration not stated) | 9% | / | / | / | 22% | /
Cc1ccc(Cn2nnnc2CN2CCC(O)(c3ccccc3F)CC2)cc1 | 15µM* | -14 | 3% | -17% | 39% | -1
COc1ccc(-c2c(C)oc3c(CN4CCCC(C)C4)c(O)ccc3c2=O)cc1OC (configuration not stated) | ? | -9 | 2% | -3% | ? | -2
Cc1oc2c(CN3CCCC3)c(O)ccc2c(=O)c1Oc1ccccc1Br | 1.7µM* | 9 | -4% | -3% | 6% | -3
Cc1cccc2nc(COc3ccc4ccccc4c3Br)cn12 | 330% | 48* | -4% | -38% | 193% | 46*
COc1ccc(N2CC(C(=O)NCc3n[nH]c(=O)c4ccccc34)CC2=O)cc1 (configuration not stated) | 14% | / | / | / | 0% | /
COc1cc(/C=N/OCC(=O)NC2CCCCC2C)ccc1OCc1ccc(Cl)cc1 (configuration not stated) | 110% | 150* | -6% | 14% | 43% | 56*
Cc1cc(CNC(=O)C2CCC(=O)N(Cc3cccc(C(F)(F)F)c3)C2)no1 (configuration not stated) | 1% | -1 | -2% | 13% | 7% | 2
Cc1ccc(-c2nc3ccsc3c(=O)[nH]2)cc1 | 2.1µM* | 103* | 2% | -5% | 480% | 42*
O=C1N=C(N2CCOCC2)S/C1=C\c1ccc(-c2ccccc2Cl)o1 | 0% | -12 | 0% | 7% | ? | 0
CCC1CCCCN1CC(O)Cn1c2ccccc2n2c(=O)cc(C)c(C#N)c12 (configuration not stated) | ? | -12 | 2% | 9% | 4.7µM* | -5
Cc1ccc(OCC(=O)NCc2ccccn2)c(Br)c1 | 244% | 78* | 6% | -16% | / | 31*
COc1ccc(N(C(=O)c2snc(C(N)=O)c2N)C(C(=O)NCc2ccccc2)c2ccc(O)cc2)cc1 (configuration not stated) | -13% | -13 | 16% | -1% | 9% | 6
CCOC(=O)Cc1csc(NC(=O)C(C)c2ccc([N+](=O)[O-])cc2)n1 (configuration not stated) | 9.3µM* | 12 | -7% | / | 23% | -1
Cc1ccc2c(c1)C1CC(C)(O2)N(c2cccc(C(=O)NC3CCN(Cc4ccccc4)CC3)c2)C(=O)N1 (configuration not stated) | ? | -7 | 3% | -6% | -2% | -5
CN(C)[C@H]1C(=O)C(C(=O)NCN2CCCC2)=C(O)[C@]2(O)C(=O)C3=C(O)c4c(O)cccc4[C@@](C)(O)[C@H]3C[C@@H]12 | -6%[12.8 µM] | / | 4.5µM* | / | 4%[12.8 µM] | /
CC(C)CC(=O)N(c1nnc(-c2cccnc2)s1)C1CCCC1 | ? | 15 | 6% | -17% | ? | 11*
Fc1cccc(NC(=S)NCCN2CCOCC2)c1 | -1% | -8 | 0% | 11% | -40% | -1
COc1ccc(-c2noc(N3CCC(C(=O)Nc4cccc(OC)c4)CC3)n2)cc1 | ? | 25* | -5% | -1% | 41% | 11*

Compound activity: PubChem BioAssay, National Center for Advancing Translational Sciences (NCATS)
